# Compound activity deposited in PubChem by National Center for Advancing Translational Sciences (NCATS).
# This is a sample that favours compounds with a hit; in the whole collection about 10% have one here.
# G9a block = qHTS Assay for Inhibitors of Histone Lysine Methyltransferase G9a; Histone-lysine N-methyltransferase EHMT2 (Homo sapiens), Q96KQ7; G9a H3K9 monomethylation, AlphaScreen, 2 h; Potency, µM (titrated, usually from 102 µM), inactives show top-dose activity, negative = inhibition, actives largely listed as inhibitors; actives 8.8% (n = 350,000); note: potency is the fitted concentration of half-maximal effect; nearly all actives have a fitted effect of over 75% in size
#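 Using a bead-based AlphaScreen, monomethylated H3K9 product from 2 h room-temperature reactions (G9a 20 nM, peptide 500 nM, SAM 20 uM) was detected with 0.5 ug/mL rabbit anti-H3K9me1 antibody.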
# VDR inh = Inhibitors of the vitamin D receptor (VDR): qHTS; Vitamin D3 receptor (Homo sapiens), P11473; VDR-SRC2-3 peptide fluorescence polarization, 2 h; Potency, µM, for inactives: max response, negative = inhibition, most hits filed as inhibitors; actives 0.93% (n = 400,000); note: potency is the fitted concentration of half-maximal effect
#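 The screen uses fluorescence polarization to detect compounds that interfere with recruitment of the SRC2-3 coactivator peptide to VDR; plates are read after 2 h at room temperature.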
# Mm-Cpn inhibitor = Inhibitors of TCP-1 ring complex (TRiC) of Methanococcus maripaludis (MmCpn): qHTS | actives 0.031% (n = 330,000) | AID 504842, 2011 | purified Mm-Cpn ATPase, ADP Transcreener TR-FRET | Potency, µM (top dose mostly 76.9 µM), for the others: at the top dose activity, negative = inhibition, usual class: inhibitors | Chaperonin Mm-Cpn (Methanococcus maripaludis); note: potency is the fitted concentration of half-maximal effect; nearly all actives have a fitted effect of over 80% in size
#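 ATPase turnover read by TR-FRET ADP competition (Eu cryptate antibody/ADP-d2, 665/590 nm): 10uM ATP final, 25nM Mm-CPN final, 30 min 37degC after 10-min compound preincubation, pH 7.4 Tris/KCl/MgCl2/DTT buffer.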
# PLK1 PBD block = qHTS for Inhibitors of PLK1-PDB (polo-like kinase 1 - polo-box domain): Primary Screen; Plk1 PBD binding of FITC phosphopeptide, fluorescence polarization; Potency, µM, inactives show max response, negative = inhibition, most hits filed as inhibitors; actives 2.8% (n = 360,000); AID 720504, 2013; note: potency is the fitted concentration of half-maximal effect; series mostly up to about 57 µM; nearly all actives have a fitted effect of over 65% in size
# Target sequence (P53350 whole entry, looked up, the tested form may be a part): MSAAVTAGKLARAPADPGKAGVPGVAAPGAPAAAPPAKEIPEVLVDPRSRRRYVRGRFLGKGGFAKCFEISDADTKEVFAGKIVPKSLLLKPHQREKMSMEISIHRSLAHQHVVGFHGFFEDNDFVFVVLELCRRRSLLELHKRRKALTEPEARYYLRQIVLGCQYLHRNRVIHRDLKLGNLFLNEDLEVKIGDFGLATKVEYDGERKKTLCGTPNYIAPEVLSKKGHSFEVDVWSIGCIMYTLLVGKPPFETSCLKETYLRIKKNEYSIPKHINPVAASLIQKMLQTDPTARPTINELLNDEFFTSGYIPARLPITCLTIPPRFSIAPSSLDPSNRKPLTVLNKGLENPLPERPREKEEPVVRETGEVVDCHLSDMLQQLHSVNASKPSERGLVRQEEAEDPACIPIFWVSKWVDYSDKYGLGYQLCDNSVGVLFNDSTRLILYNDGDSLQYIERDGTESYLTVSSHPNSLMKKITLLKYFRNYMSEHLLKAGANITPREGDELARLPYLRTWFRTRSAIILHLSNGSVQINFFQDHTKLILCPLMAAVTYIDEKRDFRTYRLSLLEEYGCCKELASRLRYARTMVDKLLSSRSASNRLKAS
# Sfp inh = qHTS Assay for Inhibitors of Bacillus subtilis Sfp phosphopantetheinyl transferase (PPTase). actives 3.5% (n = 310,000). 4'-phosphopantetheinyl transferase ffp (Bacillus subtilis), Q9F4F7. Biochemical Sfp PPTase activity, qHTS. Potency, µM, without a hit: largest response in the series, negative = inhibition, most hits filed as inhibitors;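 note: the enzyme is Sfp with the accession as filed and its product quenches rhodamine fluorescence; potency is the fitted concentration of half-maximal effect; 0% = enzyme reaction without inhibitor and -100% = no enzyme wells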
#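 Buffer: 50 mM Hepes-Na pH 7.6, 10 mM MgCl2, 0.01% Nonidet P-40, 0.01% BSA. Enzyme 15 nM, pre-exposed to compound 15 min; substrates then added and fluorescence change tracked over 30 min.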
# CCT chaperon mod = High-Throughput Screening for Modulators of Cytosolic Chaperonin Activity. purified chaperonin ATPase assay, HTRF ADP detection, 30 min. activity change, % (no concentration beside the values), hits read low. actives 0.3% (n = 360,000); in the data active = activity change below about -30%
#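 TRiC at 40 or 20 nM final (batch-dependent) in 30 mM Tris pH 7.4, 100 mM KCl, 5 mM MgCl2, 1 mM DTT, with compound at single 76 uM and 10 uM ATP, 30 min at 37 deg C. ADP detected by HTRF Transcreener, 665/615 ratio.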
# * = called active by the depositor; ? = inconclusive; · = no result given; [ ] = remark or other dose. Unless noted, calls come from the whole dose curve; as a rule, active = well fitted curve in the direction sought with a large enough effect; inconclusive = small, poorly fitted or top-dose-only effect, or another doubt; inactive = no such curve, though single readings can be large; an effect the other way counts as inactive or inconclusive. Unless noted, % is set by controls: 0 for no effect and ±100 for the full control effect.
SMILES,G9a block,VDR inh,Mm-Cpn inhibitor,PLK1 PBD block,Sfp inh,CCT chaperon mod
Cc1ccc2c(c1)N(C(=O)CSc1nncn1C)C(C)(C)c1ssc(=S)c1-2,14µM*,1%,-10%,-16%,-19%,-1
Cc1cc(-c2n[nH]c(=S)n2/N=C/c2cccc(O)c2)n[nH]1,2.2µM*,15%,-2%,-11%,-23%,-4
COc1ccc(C(=O)CC2(O)C(=O)N(Cc3cccc(C(F)(F)F)c3)c3ccccc32)cc1 (stereo not drawn),-30%[59 µM],-8%,·,·,·,·
Cc1cc(C)c2c(=O)nc(SCc3ccccc3C)n(C3CC3)c2n1,-4%[59 µM],19%,·,·,·,·
O=C(O)CC1CCCc2ccccc2C1O (stereo not drawn),29%[59 µM],-3%,·,·,·,·
Fc1cccc(-c2csc(-c3ccno3)n2)c1,·,-18%,-2%,?,?,0
Cc1ccc(C)c(NC(=S)c2ccccn2)c1,?,-14%,0%,24µM*,-19%,2
CCN(CC)S(=O)(=O)c1ccc2c(c1)nc(SC(C)C(=O)NCC1CCCO1)n2CC (stereo not drawn),79µM*,-22%,2%,-11%,11%,0
Cc1onc(-c2ccccc2Cl)c1C(=O)Nc1nnc(C(C)C)s1,50µM*,-7%,2%,-2%,23%,0
CCOC(=O)C1CCN(C(=O)COC(=O)CSc2ccc([N+](=O)[O-])cc2)CC1,-8%,?,2%,?,·,-3
O=c1c2ccccc2ncn1Cc1ccc(Cl)c(Cl)c1,·,-10%,5%,-6%,-12%,-1
CCCCCN1CN(S(=O)(=O)c2cccs2)c2nc3ccccc3nc21,28µM*,20%,-1%,2%,4%,0
Cc1c(N)cc(N)cc1C(=O)O,79µM*,21%,-6%,-12%,-20%,-3
Cn1c(Sc2nc3ccccc3n2C)nc2ccccc21,?,-13%,0%,-8%,20%,-1
C=CCOC(=O)C(C(C)=O)C(NC(=O)OC)c1ccc(F)cc1 (stereo not drawn),·,·,·,·,-7%,·
Cc1cc(C)c(C(=O)CSc2nnc(N)s2)cc1C,?,?,-1%,9.5µM*,6%,-3
Cc1cccc(C)c1NC(=O)C(c1ccccc1)N1CCC1=O (stereo not drawn),57%[12.7 µM],?,-1%,17µM*,14%,0
Cc1cccc(N2CCN(C(=O)CN3CCSc4ccccc43)CC2C)c1 (stereo not drawn),-44%[59 µM],4%,·,·,·,·
CC(O)CNCCOc1ccccc1-c1ccccc1 (stereo not drawn),3.5µM*,8%,2%,1%,71µM*,-4
CSc1nnc(CNS(=O)(=O)c2ccc(Br)cc2)n1C,14%,2%,-3%,9%,12%,-1
